Assay [1] can be described thus: qHTS RealTime-Glo MT Cell Viability Assay in HEK293 cells - 16 hour (AID 1224872). Also: nearly all actives have a fitted effect of over 50% in size. Also: potency is read from the fitted curve at half-maximal effect. The method, boiled down:
(§1)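 Nonlytic real-time viability readout: viable cells convert prosubstrate to NanoLuc substrate, giving luminescence proportional to live cell number. HEK293, 600 cells/well, compound added after 5 h, continuous culture at 37 C.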
(In general: Quantitative high-throughput screening tests each substance at several concentrations.)

A short description of assay [2]: qHTS RealTime-Glo MT Cell Viability Assay in HepG2 cells - 8 hour (AID 1224873). Also: nearly all actives have a fitted effect of over 55% in size. The method, boiled down:
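HepG2 cells mixed with RealTime-Glo MT reagents (NanoLuc plus cell-permeant prosubstrate) were seeded at 600 cells/well, incubated 5 h at 37 C/5% CO2, then pinned with compounds in DMSO; nonlytic luminescence tracked viability during 40 h treatment.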

The nature of assay [3]: A CellTox Green Cytotoxicity Assay to monitor cytotoxicity in HEK293 cells - 24 hour (AID 1224875). Also: nearly all actives have a fitted effect of over 45% in size. Also: potency is read from the fitted curve at half-maximal effect. In a few lines: (§2)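 Dead-cell fluorescence measured kinetically: asymmetric cyanine dye, HEK293, 600 cells/well, 5 h settle, 23 nL cpd/DMSO, 37 C, reads 0–40 h every 8 h.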
Assay [4] in a line: A CellTox Green Cytotoxicity Assay to monitor cytotoxicity in HepG2 cells - 16 hour (AID 1224876). Also: nearly all actives have a fitted effect of over 45% in size. Also: potency is read from the fitted curve at half-maximal effect. The method, boiled down:
(§3)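 First, HepG2 cells (600/well) mixed with reagent were plated; second, after 5 h at 37 C they received compounds via pintool; third, fluorescence was measured at 0 h through 40 h at 8 h intervals.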

The nature of assay [5]: qHTS RealTime-Glo MT Cell Viability Assay in HepG2 cells - 32 hour (AID 1224877). Also: nearly all actives have a fitted effect of over 55% in size. Also: potency is read from the fitted curve at half-maximal effect. In a few lines: (§4)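 Luminescence read-out: viable HepG2 cells reduce a prosubstrate to a NanoLuc substrate, giving a signal proportional to live cell number. Reads taken at 0, 8, 16, 24, 32 and 40 h of compound exposure at 37 C.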
Assay [6] is described as follows: A CellTox Green Cytotoxicity Assay to monitor cytotoxicity in HepG2 cells - 24 hour (AID 1224878). Also: nearly all actives have a fitted effect of over 45% in size. Also: potency is read from the fitted curve at half-maximal effect. In a few lines: as §3
Assay [7] can be described thus: A CellTox Green Cytotoxicity Assay to monitor cytotoxicity in HepG2 cells - 40 hour (AID 1224879). Also: nearly all actives have a fitted effect of over 40% in size. Also: potency is read from the fitted curve at half-maximal effect. In a few lines: as §3
Assay [8] can be described thus: qHTS RealTime-Glo MT Cell Viability Assay in HEK293 cells - 0 hour (AID 1224880). Also: top concentration of the series differs between compounds; nearly all actives have a fitted effect of over 45% in size. In a few lines:
(§5)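 600 HEK293 cells per well, dispensed already mixed with RealTime-Glo MT reagents. Compound dosing came 5 h later. The same wells were read for luminescence at 0, 8, 16, 24, 32 and 40 h of exposure at 37 C.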

Assay [9] is described as follows: A CellTox Green Cytotoxicity Assay to monitor cytotoxicity in HEK293 cells - 32 hour (AID 1224881). Also: nearly all actives have a fitted effect of over 40% in size. Also: potency is read from the fitted curve at half-maximal effect. The method, boiled down:
as §2

Assay [10] can be described thus: A CellTox Green Cytotoxicity Assay to monitor cytotoxicity in HepG2 cells - 0 hour (AID 1224882). Also: nearly all actives have a fitted effect of over 35% in size. The method, boiled down: as §3
Assay [11] is described as follows: A CellTox Green Cytotoxicity Assay to monitor cytotoxicity in HepG2 cells - 32 hour (AID 1224883). Also: nearly all actives have a fitted effect of over 50% in size. Also: potency is read from the fitted curve at half-maximal effect. In a few lines:
as §3

Assay [12] is described as follows: A CellTox Green Cytotoxicity Assay to monitor cytotoxicity in HEK293 cells - 8 hour (AID 1224884). Also: nearly all actives have a fitted effect of over 35% in size. Also: potency is read from the fitted curve at half-maximal effect. In a few lines:
as §2

A short description of assay [13]: qHTS RealTime-Glo MT Cell Viability Assay in HepG2 cells - 16 hour (AID 1224885). Also: nearly all actives have a fitted effect of over 50% in size. Also: potency is read from the fitted curve at half-maximal effect. In a few lines:
as §4

The nature of assay [14]: qHTS RealTime-Glo MT Cell Viability Assay in HEK293 cells - 8 hour (AID 1224887). Also: nearly all actives have a fitted effect of over 50% in size. Also: potency is read from the fitted curve at half-maximal effect. In a few lines: as §5
A short description of assay [15]: qHTS RealTime-Glo MT Cell Viability Assay in HepG2 cells - 0 hour (AID 1224889). Also: nearly all actives have a fitted effect of over 50% in size. The method, boiled down: as §4
The nature of assay [16]: A CellTox Green Cytotoxicity Assay to monitor cytotoxicity in HepG2 cells - 8 hour (AID 1224890). Also: nearly all actives have a fitted effect of over 45% in size. Also: potency is read from the fitted curve at half-maximal effect. In a few lines: as §3
Assay [17] can be described thus: qHTS assay to identify small molecule antagonists of the estrogen receptor alpha (ER-alpha) signaling pathway using the BG1 cell line in the presence of 0.1 nM 17-beta-estradiol - cell viability counter screen (AID 1259241). Also: nearly all actives have a fitted effect of over 40% in size. In a few lines:
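In this screen, hormone-deprived VM7Luc4E2 cells were seeded at 4,000 per well, dosed with compound and 0.1 nM estradiol final, and incubated 22 hr at 37C and 5% CO2; fluorogenic live-cell protease signal reported viability.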

Assay [18] in a line: A CellTox Green Cytotoxicity Assay to monitor cytotoxicity in HEK293 cells - 16 hour (AID 1224888). Also: nearly all actives have a fitted effect of over 35% in size. Also: potency is read from the fitted curve at half-maximal effect. In a few lines: as §2
Assay [19] is described as follows: qHTS RealTime-Glo MT Cell Viability Assay in HEK293 cells - 24 hour (AID 1224886). Also: nearly all actives have a fitted effect of over 50% in size. Also: potency is read from the fitted curve at half-maximal effect. In a few lines:
as §1

Assay [20] can be described thus: qHTS RealTime-Glo MT Cell Viability Assay in HEK293 cells - 40 hour (AID 1224874). The conditions noted are these: RealTime-Glo luminescence; max response: hits give low values. The method, boiled down: as §5

A number with no mark means an inactive call. Results filed as inconclusive are left out. Calls of active or inactive are those of the source. Calls follow the shape of the dose curve; as a rule, active = well fitted curve in the direction sought with a large enough effect in the repeat runs; inconclusive = weak or mixed curves; inactive = no such curve, though single readings can be large; an effect the other way counts as inactive or inconclusive.

For `COc1ccc2sc(C(=O)Nc3nnn[nH]3)c(OC(C)C)c2c1`, the Potency entry in assay [1], in assay [2], in [3], in assay [4], in assay [5] and in assay [6] was “inactive” each time. Also, the Potency result in [7], in assay [8], in [9], in [10], in [11] and in assay [12] was “inactive” each time. Besides, the Potency entry in assay [13], in assay [14], in [15], in assay [16] and in [17] was “inactive” in each case.

Take `Clc1cc(Cl)c(-c2c(Cl)c(Cl)cc(Cl)c2Cl)cc1Cl`: the Potency entry in assay [1], in assay [2], in assay [3], in assay [4], in assay [5] and in [6] was “inactive” each time. Also, the Potency entry in assay [7], in [8], in assay [9], in [10], in assay [11] and in [12] was “inactive” throughout. Also, the Potency result in [13], in assay [14], in assay [18] and in [16] was “inactive” in each case.

Turning to `CC(C)=CCCC(C)O` (centres undefined), the Potency result in [1], in [2], in [4], in [5], in assay [6] and in assay [7] was “inactive” in each case. Also, the Potency entry in assay [8], in assay [9], in assay [10], in assay [11], in assay [13] and in [19] was “inactive” in each case. Further, the Potency entry in assay [14], in [18], in assay [15], in assay [16] and in [17] was “inactive” in each case.

For `O=C1NCCN1CCN1CCC(c2cn(-c3ccc(F)cc3)c3ccc(Cl)cc23)CC1`, the Potency in assay [1] is 23.9 µM (active); in assay [20], 12 µM (active); in assay [3] it was 23.9 µM (active); in assay [4] it was 26.8 µM (active); in assay [5], 26.8 µM (active); in [6], 26.8 µM (active). For the same compound, the Potency was 26.8 µM (active) in assay [7]; 23.9 µM (active) in [9]; 26.8 µM (active) in assay [11]; 23.9 µM (active) in assay [13]; 21.3 µM (active) in assay [19]. The Potency entry in [8], in assay [12] and in assay [15] was “inactive” throughout.

Consider `CCCCN(C)C`, for which the Potency result in assay [1], in assay [2], in [3], in assay [4], in [5] and in assay [6] was “inactive” each time. The Potency result in [7], in [8], in assay [9], in [11], in assay [12] and in [13] was “inactive” each time. Further, the Potency result in assay [19], in [14], in assay [18], in assay [15] and in assay [17] was “inactive” each time.

For `NC(=O)C(=O)N/N=C/c1ccc([N+](=O)[O-])o1`, the Potency entry in [1], in assay [2], in [3], in assay [4], in assay [5] and in assay [6] was “inactive” in each case. The Potency result in assay [8], in assay [9], in [12], in assay [13], in assay [19] and in [14] was “inactive” in each case. In addition, the Potency result in assay [18], in assay [15], in assay [16] and in assay [17] was “inactive” throughout.

Take `CC=O`: the Potency in assay [1] is 4.57 µM (active); in [20], 0.324 µM (active); in assay [3] it was 57.5 µM (active); in assay [4] it was 57.5 µM (active); in assay [5] it was 45.7 µM (active); in assay [6], 45.7 µM (active). Besides, the Potency was 25.7 µM (active) in [7]; 51.3 µM (active) in assay [9]; 36.3 µM (active) in assay [11]; 57.5 µM (active) in assay [12]; 51.3 µM (active) in assay [13]; 0.575 µM (active) in assay [19]. Further, the Potency in assay [18] and in [16] was 57.5 µM (active) in each case. Also, the Potency result in assay [8], in [14] and in assay [17] was “inactive” each time.

Consider `CN1[C@@H]2CC[C@H]1CC(OC(=O)C(CO)c1ccccc1)C2` (some centres undefined), for which the Potency entry in assay [1], in assay [2], in assay [3], in [5], in assay [6] and in [7] was “inactive” throughout. The Potency result in assay [8], in assay [10], in assay [11], in assay [12], in assay [13] and in [19] was “inactive” throughout. Besides, the Potency result in assay [14], in assay [18], in assay [16] and in assay [17] was “inactive” each time.

With `CCN(CC)CCOC(=O)C1(C2CCCCC2)CCCCC1`, the Potency in assay [1] was 21.3 µM (active); in assay [3], 23.9 µM (active); in assay [4], 23.9 µM (active); in [6], 23.9 µM (active); in assay [7], 23.9 µM (active); in assay [9], 23.9 µM (active). The Potency in assay [11] was 23.9 µM (active). The Potency result in [2], in [5], in assay [10], in assay [12], in assay [13] and in [17] was “inactive” each time.

In the case of `CC(CN(C)C)CN1c2ccccc2CCc2ccccc21` (centres undefined), the Potency entry in assay [1], in assay [2], in assay [3], in assay [5], in assay [8] and in [10] was “inactive” throughout. The Potency entry in assay [12], in assay [13], in assay [14], in assay [18], in assay [15] and in [17] was “inactive” throughout. Also, the Potency in assay [7] and in assay [11] was 23.9 µM (active) throughout.

With `COc1cc(C=C2CCC/C(=C\c3ccc(O)c(OC)c3)C2=O)ccc1O`, the Potency is 21.3 µM (active) in assay [1]; 23.9 µM (active) in assay [5]; 23.9 µM (active) in assay [6]; 21.3 µM (active) in assay [7]; 21.3 µM (active) in [11]; 23.9 µM (active) in assay [19]. In assay [14], the Potency was 2.39 µM (active). In addition, the Potency result in assay [2], in assay [10], in assay [12] and in assay [18] was “inactive” in each case.

Take `CC(=O)Oc1ccc(C2(c3ccc(OC(C)=O)cc3)Oc3ccccc3NC2=O)cc1`: the Potency entry in assay [1], in assay [2], in assay [3], in [4], in assay [5] and in [8] was “inactive” each time. Moreover, the Potency result in assay [9], in assay [10], in assay [12], in assay [13], in [14] and in assay [18] was “inactive” throughout. The Potency result in assay [15], in [16] and in [17] was “inactive” throughout.

In the case of `ClC/C=C\CCl`, the Potency result in assay [1], in assay [2], in [4], in assay [5], in assay [6] and in [7] was “inactive” throughout. Also, the Potency entry in [8], in assay [10], in assay [11], in assay [12], in [13] and in assay [19] was “inactive” throughout. Further, the Potency entry in [14], in assay [18], in assay [15] and in assay [16] was “inactive” in each case.

(Values after PubChem BioAssay (Tox21).)
